# Results from PubChem BioAssay (EPA / NIEHS).
# Inconclusive results are not listed. Activity calls are given as the source filed them. Rule for the calls, unless noted: active = hit-call score of the fitted dose curve at least 0.9, where 1 is the maximum; inconclusive = response in the unintended direction; inactive = score below 0.9.
# Target: human Serotonin, 5-Hydroxytryptamine Receptor 3 (5HT3), HTR3A (gene 3359) (UniProt P46098)
# Experiment: NVS_LGIC_h5HT3: NovaScreen (NVS) Ligand-Gated Ion Channel Assay for human Serotonin, 5-Hydroxytryptamine Receptor 3 (5HT3) (AID 2283325)
# How it was run: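 Initially tested at 25 uM in duplicate, then up to 50 uM in concentration-response for actives, compounds competed with a radioligand for HEK293-derived human 5-HT3 receptor. Bound counts were measured by filtration and scintillation at 1 h; loss of signal versus DMSO.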
# human Serotonin, 5-Hydroxytryptamine Receptor 3 (5HT3), HTR3A (gene 3359), sequence (P46098 whole entry, looked up): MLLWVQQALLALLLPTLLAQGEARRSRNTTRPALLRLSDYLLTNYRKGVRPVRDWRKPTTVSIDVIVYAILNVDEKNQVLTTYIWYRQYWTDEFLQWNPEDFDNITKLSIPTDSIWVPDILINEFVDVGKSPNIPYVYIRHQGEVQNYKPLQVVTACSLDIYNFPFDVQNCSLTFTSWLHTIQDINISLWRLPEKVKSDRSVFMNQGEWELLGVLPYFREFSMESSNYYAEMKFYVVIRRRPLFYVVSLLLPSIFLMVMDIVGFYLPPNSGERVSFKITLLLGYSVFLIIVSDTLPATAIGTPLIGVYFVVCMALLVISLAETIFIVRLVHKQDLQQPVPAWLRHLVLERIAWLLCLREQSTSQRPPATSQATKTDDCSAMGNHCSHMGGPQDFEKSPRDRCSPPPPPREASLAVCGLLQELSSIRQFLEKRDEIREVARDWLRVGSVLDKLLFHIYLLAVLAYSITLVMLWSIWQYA
row,Structure (SMILES),AC50
1,OCC(O)CO,25 µM (active)
2,CCCCCCCCCCCCCCOS(=O)(=O)O,25 µM (active)
3,Cc1cn([C@H]2C=C[C@@H](CO)O2)c(=O)[nH]c1=O,8.81 µM (active)

# Target: rat Thyrotropin Releasing Hormone Receptor (TRH), Trhr (gene 25570) (UniProt Q01717)
# Experiment: NVS_GPCR_rTRH: NovaScreen (NVS) G Protein-Coupled Receptor Assay for rat Thyrotropin Releasing Hormone Receptor (TRH) (AID 2283329);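 note: hit means lower bound tracer signal versus DMSO baseline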
# How it was run: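 Rat forebrain membrane prep, radioligand displacement, filter scintillation readout at 4 h. Single conc 25 uM, duplicate; actives retested as concentration series. DMSO = negative control/baseline.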
# rat Thyrotropin Releasing Hormone Receptor (TRH), Trhr (gene 25570), sequence (Q01717 whole entry, looked up): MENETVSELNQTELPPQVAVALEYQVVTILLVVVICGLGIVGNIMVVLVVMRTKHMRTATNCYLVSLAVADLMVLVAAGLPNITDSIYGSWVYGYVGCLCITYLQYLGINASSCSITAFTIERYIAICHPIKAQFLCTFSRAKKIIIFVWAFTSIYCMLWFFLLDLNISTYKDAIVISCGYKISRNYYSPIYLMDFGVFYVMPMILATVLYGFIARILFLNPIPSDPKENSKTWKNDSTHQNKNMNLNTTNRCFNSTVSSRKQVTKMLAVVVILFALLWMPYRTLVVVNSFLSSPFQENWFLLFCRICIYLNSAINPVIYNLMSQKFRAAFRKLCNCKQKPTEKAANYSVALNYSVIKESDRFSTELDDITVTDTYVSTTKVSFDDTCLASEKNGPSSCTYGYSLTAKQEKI
Structure (SMILES),outcome,AC50
O=[Si]=O,inactive,
O=C(O)CN(CC(=O)O)CC(=O)O,,5.7 µM (active)
C#CC(O)C(CC)CCCC (configuration not stated),inactive,
CS(=O)(=O)c1ccc([C@@H](C[C@H]2CCC(=O)C2)C(=O)Nc2cnccn2)cc1Cl,inactive,
CC(=O)[C@@]1(O)CC[C@H]2[C@@H]3CCC4=CC(=O)CC[C@]4(C)[C@H]3CC[C@@]21C,inactive,
O=C1CCCCC1,inactive,

# Target: human Peripheral-type Benzodiazepine Receptor (PBR), TSPO (gene 706) (UniProt P30536)
# Experiment: NVS_MP_hPBR: NovaScreen (NVS) Membrane Protein Assay for human Peripheral-type Benzodiazepine Receptor (PBR) (AID 2283331);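 note: hits reduce radioligand binding relative to DMSO baseline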
# Description: NVS_MP_hPBR is a biochemical, single-readout assay that uses extracted gene-proteins from Human colonic cell membranes in a tissue-based cell-free assay. Measurements were taken 1 hour after chemical dosing in a 48-well plate.NVS_MP_hPBR is one of one assay component(s) measured or calculated from the NVS_MP_hPBR assay. It is designed to make measurements of radioligand binding, a form of binding reporter, as detected with scintillation counting signals by Filter-based radiodetection technology.Data from the assay component NVS_MP_hPBR was analyzed into 1 assay endpoint. This assay endpoint, NVS_MP_hPBR, was analyzed in the positive analysis fitting direction relative to DMSO as the negative control and baseline of activity. Using a type of binding reporter, loss-of-signal activity can be used to understand changes in the binding as they relate to the gene TSPO. Furthermore, this assay endpoint can be referred to as a primary readout, because the performed assay has only produced 1 assay endpoint. To generalize the intended target to other relatable targets, this assay endpoint is annotated to the transporter intended target family, where the subfamily is cholesterol transporter.
# Binding assays used specific radioligands (tritiated, iodinated) with non-radioactive competitive displacement ligands in agonist or antagonist protocols (as indicated) and various reference compounds and inhibitors to titrate specific binding to receptors and transporters. Most enzyme assays (CYPs, kinases, phosphatases, proteases, HDACs) used recombinant protein and specific substrates (fluorescence mostly, some colorimetric and radioactive) and inhibitors, followed by a biochemical separation of substrate and product. All assays for the biochemical HTS were initially run in duplicate at a single concentration (10 uM for CYP450 assays and 25 uM for all others). […] Each assay was run with positive and negative controls, and concurrent controls on every plate. The follow-up (secondary) screen tested active chemical-pairs in concentration series, as well as a few additional assays not tested in the primary screen, some selected negative inactives, and several cases re-run in the concentration series for confirmatory purposes.
# human Peripheral-type Benzodiazepine Receptor (PBR), TSPO (gene 706), sequence (P30536 whole entry, looked up): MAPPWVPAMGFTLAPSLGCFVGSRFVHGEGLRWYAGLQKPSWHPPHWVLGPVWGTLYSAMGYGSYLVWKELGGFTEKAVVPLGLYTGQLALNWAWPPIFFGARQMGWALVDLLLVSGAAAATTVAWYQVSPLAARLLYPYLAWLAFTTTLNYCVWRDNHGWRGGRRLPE
Structure (SMILES),outcome,AC50
CC(COCC(C)OC(=O)c1ccccc1)OC(=O)c1ccccc1 (configuration not stated),inactive,
Oc1ccc(O)cc1,inactive,
CCCCCCC(CCCCCCCCCCC(=O)OCC(COC(C)=O)OC(C)=O)OC(C)=O (configuration not stated),inactive,
CC(C)(O)c1ccc(CNC(=O)c2cccnc2Oc2ccc(F)cc2)cc1,,8.65 µM (active)

# Target: Glutamate receptor ionotropic, kainate 1 (Rattus norvegicus) (UniProt P22756)
# Experiment: NVS_IC_rKAR: NovaScreen (NVS) Ion Channel Assay for rat Kainic Acid Receptors (KAR) (AID 2283334; active = hit-call score of the fitted dose curve at least 0.9, where 1 is the maximum; inactive = score below 0.9)
# How it was run: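 Rat forebrain membrane preparation incubated 1 h with radioligand and test chemical; bound signal read by filtration and scintillation. Single-concentration screen at 25 uM, then concentration series to 50 uM maximum.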
# Glutamate receptor ionotropic, kainate 1 (Rattus norvegicus), sequence (P22756 whole entry, looked up): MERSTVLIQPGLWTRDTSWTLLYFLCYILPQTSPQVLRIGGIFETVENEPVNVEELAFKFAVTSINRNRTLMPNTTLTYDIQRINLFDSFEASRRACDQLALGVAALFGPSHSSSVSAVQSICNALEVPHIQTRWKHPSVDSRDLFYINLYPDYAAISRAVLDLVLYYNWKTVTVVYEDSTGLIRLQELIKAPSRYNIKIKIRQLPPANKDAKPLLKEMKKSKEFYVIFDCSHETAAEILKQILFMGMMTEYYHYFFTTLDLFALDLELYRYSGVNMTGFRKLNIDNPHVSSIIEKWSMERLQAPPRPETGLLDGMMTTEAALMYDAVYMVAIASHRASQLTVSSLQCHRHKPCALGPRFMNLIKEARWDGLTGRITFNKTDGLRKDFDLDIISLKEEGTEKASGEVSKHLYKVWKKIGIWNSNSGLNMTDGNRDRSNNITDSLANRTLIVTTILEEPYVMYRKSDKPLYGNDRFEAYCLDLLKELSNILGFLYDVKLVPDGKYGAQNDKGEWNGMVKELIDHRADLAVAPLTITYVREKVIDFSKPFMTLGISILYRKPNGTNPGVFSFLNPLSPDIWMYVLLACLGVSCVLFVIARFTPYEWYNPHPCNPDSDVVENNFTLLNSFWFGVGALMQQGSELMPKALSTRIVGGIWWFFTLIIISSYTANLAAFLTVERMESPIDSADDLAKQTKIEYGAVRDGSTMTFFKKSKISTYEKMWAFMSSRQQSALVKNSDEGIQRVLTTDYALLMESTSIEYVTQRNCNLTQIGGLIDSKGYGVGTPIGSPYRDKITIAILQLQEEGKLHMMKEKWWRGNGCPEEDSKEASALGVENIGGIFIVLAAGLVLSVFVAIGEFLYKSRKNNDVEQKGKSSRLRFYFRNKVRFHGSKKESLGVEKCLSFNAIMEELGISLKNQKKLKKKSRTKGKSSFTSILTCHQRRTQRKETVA
row,Structure (SMILES),outcome
1,CC(C)COC(=O)CCCCC(=O)OCC(C)C,inactive
2,O=C(Oc1ccccc1)c1cccc(C(=O)Oc2ccccc2)c1,inactive
3,COC(=O)CCC(=O)OC,inactive

# Target: rat Peripheral-type Benzodiazepine Receptor (PBR), Tspo (gene 24230) (UniProt P16257)
# Experiment: NVS_MP_rPBR: NovaScreen (NVS) Membrane Protein Assay for rat Peripheral-type Benzodiazepine Receptor (PBR) (AID 2283335)
# How it was run: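 Competitive displacement of specific radioligand from rat kidney membrane PBR, read by filtration and scintillation after 1 h. Compounds first tested at 25 uM in duplicate, then in concentration series; signal loss relative to DMSO.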
# rat Peripheral-type Benzodiazepine Receptor (PBR), Tspo (gene 24230), sequence (P16257 whole entry, looked up): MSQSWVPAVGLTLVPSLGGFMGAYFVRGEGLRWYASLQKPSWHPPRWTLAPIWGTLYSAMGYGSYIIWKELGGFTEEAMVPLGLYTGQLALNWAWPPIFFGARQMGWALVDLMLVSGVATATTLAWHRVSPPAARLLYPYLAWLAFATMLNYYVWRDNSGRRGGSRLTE
Structure (SMILES),AC50,outcome
CC(COCC(C)OC(=O)c1ccccc1)OC(=O)c1ccccc1 (configuration not stated),17 µM (active),
CC(C)(O)c1ccc(CNC(=O)c2cccnc2Oc2ccc(F)cc2)cc1,4.31 µM (active),
Cc1ccc(-c2cc(C(F)(F)F)nn2-c2ccc(S(N)(=O)=O)cc2)cc1,,inactive

# Target: bovine Gamma-Aminobutyric Acid Type A Receptor Agonist (GABAR Agonist), GABRA1 (gene 780973) (UniProt P08219)
# Experiment: NVS_LGIC_bGABAR_Agonist: NovaScreen (NVS) Ligand-Gated Ion Channel Assay for bovine Gamma-Aminobutyric Acid Type A Receptor Agonist (GABAR Agonist) (AID 2283338)
# How it was run: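 Radioligand binding to bovine cerebellar membranes in agonist format, read by filter-based scintillation counting after 1 h. Primary screen in duplicate at 25 uM, with actives followed in concentration series. Gain of signal versus DMSO.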
# bovine Gamma-Aminobutyric Acid Type A Receptor Agonist (GABAR Agonist), GABRA1 (gene 780973), sequence (P08219 whole entry, looked up): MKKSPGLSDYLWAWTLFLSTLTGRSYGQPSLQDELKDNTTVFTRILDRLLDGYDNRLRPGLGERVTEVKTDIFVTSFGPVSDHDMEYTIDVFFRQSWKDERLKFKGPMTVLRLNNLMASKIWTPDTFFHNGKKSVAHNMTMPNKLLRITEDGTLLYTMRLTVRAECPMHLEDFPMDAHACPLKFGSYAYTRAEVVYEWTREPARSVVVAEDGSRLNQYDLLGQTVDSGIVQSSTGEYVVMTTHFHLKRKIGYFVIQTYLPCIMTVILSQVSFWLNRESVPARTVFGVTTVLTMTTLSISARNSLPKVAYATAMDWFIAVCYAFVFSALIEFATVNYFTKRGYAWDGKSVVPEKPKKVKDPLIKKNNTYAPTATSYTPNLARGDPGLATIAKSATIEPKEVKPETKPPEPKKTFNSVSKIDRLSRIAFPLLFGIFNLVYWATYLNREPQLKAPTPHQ
row,Structure (SMILES),outcome
1,Cc1c(C)c2c(c(C)c1O)CCC(C)(COc1ccc(CC3SC(=O)NC3=O)cc1)O2 (configuration not stated),inactive
2,N[C@@H](Cc1c[nH]c2ccccc12)C(=O)O,inactive
3,CC(C)(C)c1ccccc1,inactive
